# Laboratory results reported in the supplement of paper PMC12819154, “High-throughput peptide-centric local stability assay extends protein–ligand identification to membrane proteins, tissues and bacteria” (Nature Structural & Molecular Biology, 2025).
# Compound: Nc1ncnc2c1ncn2[C@@H]1O[C@H](COP(=O)(O)OP(=O)(O)OP(=O)(O)O)[C@@H](O)[C@H]1O [adenosine 5'-triphosphate]
# Assay: log2 fold change of tryptic peptide abundance, ligand vs vehicle (limited proteolysis) (log2 ratio); higher = more trypsin-susceptible (destabilized)
# Conditions: ligand concentration: 5 mM; sample: E. coli desalted lysate; replicate design: treated before aliquoting
# Experimental: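 HT-PELSA: desalted E. coli K-12 BW25113 lysate (with 12 mM MgCl2) incubated with 5 mM ATP (pH 7) or water for 30 min at 25 C, then a 4 min trypsin pulse at 22 C. Peptides were quantified by DIA-MS (4 replicates). Value is the peptide log2 fold change (treated/control); negative = stabilized. Scale: negative = ligand-stabilized region.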
# 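Also: lysate desalted by size exclusion to strip endogenous ATP, peptide intensities built from DIA-NN precursor signals, and peptides missing any value discarded before comparison.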
# Sequence of UniProt P39830 (P39830 whole entry): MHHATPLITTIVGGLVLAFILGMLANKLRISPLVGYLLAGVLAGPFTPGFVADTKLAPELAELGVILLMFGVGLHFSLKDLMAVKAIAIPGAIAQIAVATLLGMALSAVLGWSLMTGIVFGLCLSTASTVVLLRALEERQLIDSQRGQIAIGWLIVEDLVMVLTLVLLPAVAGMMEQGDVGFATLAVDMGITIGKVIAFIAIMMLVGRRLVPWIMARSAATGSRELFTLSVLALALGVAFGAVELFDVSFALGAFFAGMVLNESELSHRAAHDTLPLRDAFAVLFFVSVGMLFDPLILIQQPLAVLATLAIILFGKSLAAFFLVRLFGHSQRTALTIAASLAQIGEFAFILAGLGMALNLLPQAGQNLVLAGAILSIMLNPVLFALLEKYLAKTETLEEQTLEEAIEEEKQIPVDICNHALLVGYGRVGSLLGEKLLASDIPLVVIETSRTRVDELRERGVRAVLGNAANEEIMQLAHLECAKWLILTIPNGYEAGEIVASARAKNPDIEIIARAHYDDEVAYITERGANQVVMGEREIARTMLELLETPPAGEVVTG
# Sequence of UniProt P0AAG8 (P0AAG8 whole entry): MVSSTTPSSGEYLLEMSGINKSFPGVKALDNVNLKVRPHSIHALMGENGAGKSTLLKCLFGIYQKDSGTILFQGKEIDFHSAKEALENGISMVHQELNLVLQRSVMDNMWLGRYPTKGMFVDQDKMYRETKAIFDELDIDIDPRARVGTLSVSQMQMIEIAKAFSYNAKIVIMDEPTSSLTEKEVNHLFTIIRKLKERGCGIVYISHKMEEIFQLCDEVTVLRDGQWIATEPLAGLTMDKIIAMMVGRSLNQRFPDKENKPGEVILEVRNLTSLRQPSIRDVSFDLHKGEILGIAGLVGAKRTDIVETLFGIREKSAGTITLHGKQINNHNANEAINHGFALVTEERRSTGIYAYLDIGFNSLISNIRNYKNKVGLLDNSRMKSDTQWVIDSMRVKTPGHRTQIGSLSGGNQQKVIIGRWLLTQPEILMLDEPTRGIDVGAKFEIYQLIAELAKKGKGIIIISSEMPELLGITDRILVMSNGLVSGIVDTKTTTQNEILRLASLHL
# Sequence of UniProt P37024 (P37024 whole entry): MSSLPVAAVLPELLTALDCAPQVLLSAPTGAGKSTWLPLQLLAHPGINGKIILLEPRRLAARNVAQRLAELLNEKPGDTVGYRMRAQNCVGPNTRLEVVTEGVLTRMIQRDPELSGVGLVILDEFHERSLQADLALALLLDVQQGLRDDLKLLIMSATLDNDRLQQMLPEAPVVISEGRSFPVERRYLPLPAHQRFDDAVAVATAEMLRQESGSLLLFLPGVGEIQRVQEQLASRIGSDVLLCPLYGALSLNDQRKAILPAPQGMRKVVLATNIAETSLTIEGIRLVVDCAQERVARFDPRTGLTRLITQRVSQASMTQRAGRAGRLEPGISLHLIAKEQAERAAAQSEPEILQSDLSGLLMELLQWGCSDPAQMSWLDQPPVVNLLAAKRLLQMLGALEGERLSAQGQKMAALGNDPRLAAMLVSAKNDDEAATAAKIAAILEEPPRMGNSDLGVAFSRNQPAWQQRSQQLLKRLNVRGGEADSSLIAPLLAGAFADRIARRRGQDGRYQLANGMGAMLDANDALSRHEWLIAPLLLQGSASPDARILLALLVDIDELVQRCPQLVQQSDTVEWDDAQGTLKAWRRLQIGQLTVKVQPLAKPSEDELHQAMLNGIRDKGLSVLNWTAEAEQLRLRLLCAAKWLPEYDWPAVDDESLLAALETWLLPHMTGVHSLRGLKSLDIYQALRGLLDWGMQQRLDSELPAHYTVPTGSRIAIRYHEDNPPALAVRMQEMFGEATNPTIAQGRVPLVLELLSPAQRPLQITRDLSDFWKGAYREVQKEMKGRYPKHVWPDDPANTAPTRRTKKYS
# Sequence of UniProt P61887 (P61887 whole entry): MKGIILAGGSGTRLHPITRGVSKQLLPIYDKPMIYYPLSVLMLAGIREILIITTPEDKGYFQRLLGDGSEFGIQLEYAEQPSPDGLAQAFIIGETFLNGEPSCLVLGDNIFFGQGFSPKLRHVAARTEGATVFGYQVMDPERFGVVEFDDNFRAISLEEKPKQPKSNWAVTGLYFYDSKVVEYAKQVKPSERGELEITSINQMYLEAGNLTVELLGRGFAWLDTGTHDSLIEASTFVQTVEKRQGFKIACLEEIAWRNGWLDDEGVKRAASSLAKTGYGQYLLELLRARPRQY
# Sequence of UniProt P37028 (P37028 whole entry): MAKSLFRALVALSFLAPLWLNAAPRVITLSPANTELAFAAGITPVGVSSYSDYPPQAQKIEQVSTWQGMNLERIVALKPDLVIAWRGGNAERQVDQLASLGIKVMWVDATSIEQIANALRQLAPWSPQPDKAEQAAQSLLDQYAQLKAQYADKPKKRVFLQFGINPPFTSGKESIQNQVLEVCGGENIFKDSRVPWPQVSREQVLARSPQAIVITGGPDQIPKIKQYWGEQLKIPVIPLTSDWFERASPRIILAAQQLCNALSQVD
# Sequence of UniProt P08997 (P08997 whole entry): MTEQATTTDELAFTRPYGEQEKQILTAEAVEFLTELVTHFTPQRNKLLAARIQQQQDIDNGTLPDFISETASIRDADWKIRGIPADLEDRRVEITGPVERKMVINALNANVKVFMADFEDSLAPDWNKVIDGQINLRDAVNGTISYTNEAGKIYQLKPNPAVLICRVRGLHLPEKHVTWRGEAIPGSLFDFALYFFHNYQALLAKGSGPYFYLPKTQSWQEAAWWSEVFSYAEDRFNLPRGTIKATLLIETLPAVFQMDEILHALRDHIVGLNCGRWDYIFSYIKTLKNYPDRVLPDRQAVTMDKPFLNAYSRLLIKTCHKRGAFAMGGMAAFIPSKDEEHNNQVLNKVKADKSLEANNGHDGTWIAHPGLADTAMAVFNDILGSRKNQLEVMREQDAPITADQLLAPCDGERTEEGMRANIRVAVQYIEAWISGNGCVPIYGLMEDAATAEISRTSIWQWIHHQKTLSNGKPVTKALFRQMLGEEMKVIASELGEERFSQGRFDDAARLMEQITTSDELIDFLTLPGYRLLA
# Sequence of UniProt P76053 (P76053 whole entry): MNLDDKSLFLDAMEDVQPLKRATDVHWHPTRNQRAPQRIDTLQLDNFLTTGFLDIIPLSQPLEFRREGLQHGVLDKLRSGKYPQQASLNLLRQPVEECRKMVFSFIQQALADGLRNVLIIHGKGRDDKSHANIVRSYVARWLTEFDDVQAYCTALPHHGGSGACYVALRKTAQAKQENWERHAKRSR
# Sequence of UniProt P76245 (P76245 whole entry): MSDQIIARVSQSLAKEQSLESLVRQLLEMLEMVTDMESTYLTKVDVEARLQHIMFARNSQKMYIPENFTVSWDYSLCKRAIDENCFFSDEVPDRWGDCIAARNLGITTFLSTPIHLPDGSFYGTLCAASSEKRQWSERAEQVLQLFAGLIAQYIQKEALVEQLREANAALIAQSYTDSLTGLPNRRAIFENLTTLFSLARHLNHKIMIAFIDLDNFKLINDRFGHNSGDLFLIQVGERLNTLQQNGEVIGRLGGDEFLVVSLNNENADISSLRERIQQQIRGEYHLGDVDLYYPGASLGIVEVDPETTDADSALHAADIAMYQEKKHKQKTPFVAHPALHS
# Sequence of UniProt P52129 (P52129 whole entry): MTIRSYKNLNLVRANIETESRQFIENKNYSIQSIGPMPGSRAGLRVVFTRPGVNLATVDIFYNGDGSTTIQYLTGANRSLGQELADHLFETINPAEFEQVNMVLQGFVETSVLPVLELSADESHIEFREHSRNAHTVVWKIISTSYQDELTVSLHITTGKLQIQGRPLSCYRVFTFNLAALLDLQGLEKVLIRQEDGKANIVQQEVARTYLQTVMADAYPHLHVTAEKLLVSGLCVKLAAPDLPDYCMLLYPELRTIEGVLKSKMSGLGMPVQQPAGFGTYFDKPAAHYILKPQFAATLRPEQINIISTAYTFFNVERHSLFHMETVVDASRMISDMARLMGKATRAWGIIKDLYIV
# Sequence of UniProt P75830 (P75830 whole entry): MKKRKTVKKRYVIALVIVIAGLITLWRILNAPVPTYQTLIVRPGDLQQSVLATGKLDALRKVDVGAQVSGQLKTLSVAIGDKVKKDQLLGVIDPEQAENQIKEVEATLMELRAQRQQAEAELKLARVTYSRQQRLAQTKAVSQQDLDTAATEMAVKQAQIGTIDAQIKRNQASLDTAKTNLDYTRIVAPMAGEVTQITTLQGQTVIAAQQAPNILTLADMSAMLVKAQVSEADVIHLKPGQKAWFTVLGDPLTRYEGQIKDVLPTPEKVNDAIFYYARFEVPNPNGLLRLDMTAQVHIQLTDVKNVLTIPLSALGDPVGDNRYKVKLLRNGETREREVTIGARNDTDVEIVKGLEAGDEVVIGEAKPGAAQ
# Sequence of UniProt P23862 (P23862 whole entry): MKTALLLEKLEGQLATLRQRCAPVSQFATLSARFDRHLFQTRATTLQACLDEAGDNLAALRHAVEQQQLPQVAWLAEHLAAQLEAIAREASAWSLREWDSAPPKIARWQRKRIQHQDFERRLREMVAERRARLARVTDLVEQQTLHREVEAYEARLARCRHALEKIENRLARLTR
row,Target,log2 fold change
1,"UniProt P23862 (peptide sequence: KRIQHQDFER, peptide start residue: 111)",1.03
2,"UniProt P52129 (peptide sequence: LQIQGRPLSCYR, peptide start residue: 161)",0.646
3,"UniProt P37028 (peptide sequence: IVALKPDLVIAWR, peptide start residue: 74)",0.465
4,"UniProt P75830 (peptide sequence: TNLDYTR, peptide start residue: 179)",-0.551
5,"UniProt P61887 (peptide sequence: FGVVEFDDNFR, peptide start residue: 143)",-0.44
6,"UniProt P37024 (peptide sequence: LVVDCAQER, peptide start residue: 286)",-0.502
7,"UniProt P08839 (peptide sequence: TSHTSIMAR, peptide start residue: 187)",0.443
8,"UniProt P76245 (peptide sequence: TPFVAHPALHS, peptide start residue: 331)",1.1
9,"UniProt P76053 (peptide sequence: NVLIIHGK, peptide start residue: 116)",0.613
10,"UniProt P39830 (peptide sequence: GANQVVMGER, peptide start residue: 528)",1.21
11,"UniProt P08997 (peptide sequence: TLSNGKPVTK, peptide start residue: 467)",-0.591
12,"UniProt P0AAG8 (peptide sequence: TQIGSLSGGNQQK, peptide start residue: 402)",0.32
